A number with no mark means an inactive call. Records with an inconclusive call do not appear. Activity calls are given as the source filed them. Unless noted, calls follow the shape of the dose curve; as a rule, active = well fitted curve in the direction sought with a large enough effect in the repeat runs; inconclusive = weak or mixed curves; inactive = no such curve, though single readings can be large; an effect the other way counts as inactive or inconclusive.

The values that follow come from PubChem BioAssay (Tox21).

A short description of assay [1]: qHTS assay to identify small molecule agonists of the hypoxia (HIF-1) signaling pathway - cell viability counter screen (AID 1224844; calls by dose curve; also: nearly all actives have a fitted effect of over 50% in size; also: potency is read from the fitted curve at half-maximal effect). The settings on record: HRE-bla ME-180 viability, CellTiter-Glo luminescence, 17 h; series mostly up to 76.8 µM. Put shortly: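 HRE-bla ME-180; 0.5% dFBS; cpd 17 h, 37C, 5% CO2; CellTiter-Glo lum., 30 min RT, post-FRET read, same wells.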
For orientation: Quantitative high-throughput screening tests each substance at several concentrations.

Assay [2] can be described thus: qHTS assay to identify small molecule agonists of H2AX - cell viability counter screen (AID 1224847; calls by dose curve; also: nearly all actives have a fitted effect of over 30% in size; also: potency is read from the fitted curve at half-maximal effect; as to activity change, negative = cytotoxicity: top concentration of the series differs between compounds). The settings on record: CHO-K1 viability, CellTiter-Glo luminescence, 3 h; series mostly up to 70.9 µM. An outline of the steps: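 Cytotoxicity counter screen in wild-type CHO-K1 cells: a 3 hr compound treatment at 37C across 15 concentrations, followed by CellTiter-Glo luminescence to gauge viable cells.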

The nature of assay [3]: qHTS assay to identify small molecule antagonists of the estrogen related receptor (ERR) signaling pathway from Tox21 library (AID 1224848). Also: nearly all actives have a fitted effect of over 50% in size. Also: potency is read from the fitted curve at half-maximal effect. To be noted: ERR reporter cell line, luciferase antagonist mode, 18 h; series mostly up to 92.4 µM. An outline of the steps:
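Compounds dissolved in DMSO are pin-transferred onto ERR reporter cells (2,000 per well) that have settled for 6 h at 37 C. Plates then incubate 18 h at 37 C before ONE-Glo luciferase reagent and a luminescence read 30 min later.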

Assay [4] is described as follows: qHTS assay to identify small molecule agonists of the estrogen related receptor (ERR) signaling pathway from Tox21 library (AID 1224849; calls by dose curve; also: nearly all actives have a fitted effect of over 15% in size). The settings on record: ERR reporter cell line, ONE-Glo luciferase, 18 h; at 92.4 µM (top of the series) unless noted. Put shortly:
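Tox21 compounds tested for ERR agonism in an NTP reporter cell line: 18 h treatment at 37 C, then ONE-Glo luminescence.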

Assay [5] can be described thus: qHTS RealTime-Glo MT Cell Viability Assay in HEK293 cells - 32 hour (AID 1224868). Also: nearly all actives have a fitted effect of over 50% in size. Also: potency is read from the fitted curve at half-maximal effect. As to activity change, negative = cytotoxic: top concentration of the series differs between compounds. The settings on record: RealTime-Glo luminescence; series mostly up to 76.8 µM. An outline of the steps: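 Reads taken at 0, 8, 16, 24, 32 and 40 h from the same wells. HEK293 cells (600/well) carried RealTime-Glo reagents from seeding, with compound added after a 5 h settle at 37 C.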

Assay [6] in a line: A CellTox Green Cytotoxicity Assay to monitor cytotoxicity in HEK293 cells - 0 hour (AID 1224869). Also: nearly all actives have a fitted effect of over 50% in size. The settings on record: CellTox Green fluorescence; series mostly up to 76.8 µM. An outline of the steps:
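Tox21 screen in HEK293: membrane-impermeant cyanine dye fluoresces on binding dead-cell DNA; compound pinned 5 h post-seeding, plates held at 37 C, signal read repeatedly through 40 h.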

Assay [7] in a line: qHTS RealTime-Glo MT Cell Viability Assay in HepG2 cells - 24 hour (AID 1224867). Also: nearly all actives have a fitted effect of over 50% in size. Also: potency is read from the fitted curve at half-maximal effect. The settings on record: RealTime-Glo luminescence; series mostly up to 76.8 µM. Put shortly: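 HepG2 suspension premixed with RealTime-Glo reagents is plated at 600 cells per well and left 5 h at 37 C/5% CO2. Compounds in DMSO then go in, and bioluminescence reflecting viable cell number is recorded over 40 h.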

A short description of assay [8]: qHTS assay to identify small molecule agonists of H2AX (AID 1224845; active = well fitted activation curve with a large enough effect in the signal ratio in the repeat runs, not every such curve was filed as active; the % refers to the signal ratio; also: potency is read from the fitted curve at half-maximal effect). To be noted: CHO-K1 phospho-H2AX Ser139 HTRF, 3 h; series mostly up to 154 µM. Put shortly: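 Wild-type CHO-K1 cells, plated overnight, exposed 3hr at 37C to 15 concentrations (0.76% DMSO final). Lysed, then HTRF anti-pH2AX (S139) cryptate and anti-H2AX-d2 antibodies, 24 hr room temperature; 665/620 nm emission read.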

The nature of assay [9]: qHTS assay to identify small molecule agonists of the hypoxia (HIF-1) signaling pathway (AID 1224846; active = well fitted activation curve with a large enough effect in the signal ratio in the repeat runs, not every such curve was filed as active; the % refers to the signal ratio; also: potency is read from the fitted curve at half-maximal effect). The settings on record: HRE-bla ME-180 cells, beta-lactamase ratio, 17 h; series mostly up to 76.8 µM. Put shortly: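 Reporter induction in HRE-bla ME-180 cells is taken as agonism: cells sit 5 hrs after plating, receive compounds or DMSO only, incubate 17 hrs at 37C under 5% CO2, and are loaded with CCF4-AM for beta-lactamase FRET measurement.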

Assay [10] is described as follows: qHTS RealTime-Glo MT Cell Viability Assay in HepG2 cells - 40 hour (AID 1224870). Also: nearly all actives have a fitted effect of over 50% in size. Also: potency is read from the fitted curve at half-maximal effect. The settings on record: RealTime-Glo luminescence; series mostly up to 76.8 µM. An outline of the steps:
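HepG2 cells (600/well) mixed with RealTime-Glo MT reagent, settled 5 h at 37 C/5% CO2 before compound addition. Nonlytic NanoLuc luminescence from viable-cell prosubstrate reduction read repeatedly during 40 h treatment at 37 C.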
% is scaled to controls: 0 for no effect and ±100 for the full control effect.

Take `CN(C)c1ccc(C2(c3ccc(N(C)C)cc3)OC(=O)c3cc(N(C)C)ccc32)cc1`: the Potency result in assay [1], in assay [2], in [3], in [5] and in assay [6] was “inactive” each time. In assay [4], the activity change, positive = activation is -13.6%.

Regarding `CCCCCCCCCCCCCC[P+](CCCC)(CCCC)CCCC` (tested in a mixture with another compound), the Potency was 15.6 µM (active) in [1], 3.6 µM (active) in [2], 19.6 µM (active) in assay [7] and 0.553 µM (active) in assay [5]. The Potency result in assay [6] is “inactive”.

As to `O=C(OC[C@H]1O[C@@H](OC(=O)c2cc(O)c(O)c(OC(=O)c3cc(O)c(O)c(O)c3)c2)[C@H](OC(=O)c2cc(O)c(O)c(OC(=O)c3cc(O)c(O)c(O)c3)c2)[C@@H](OC(=O)c2cc(O)c(O)c(OC(=O)c3cc(O)c(O)c(O)c3)c2)[C@@H]1OC(=O)c1cc(O)c(O)c(OC(=O)c2cc(O)c(O)c(O)c2)c1)c1cc(O)c(O)c(OC(=O)c2cc(O)c(O)c(O)c2)c1`, the activity change, negative = cytotoxicity in [1] was -0.825% [at 15.8 µM]. In addition, in assay [2], the Potency entry was “inactive”. Also, the activity change, positive = activation in [4] is -16% [at 19 µM]. Further, the activity change, negative = cytotoxic in assay [5] is -17.3% [at 15.8 µM]. Besides, the cytotoxicity in assay [6] is -16.9% [at 15.8 µM].

Regarding `Nc1ccc(N)c2ccccc12`, the Potency in assay [1] is 24.5 µM (active); in assay [3] it was 27.3 µM (active). Moreover, the Potency entry in [6] was “inactive”.

Turning to `Cc1cc(=O)oc2cc(N(C)C)ccc12`, the Potency result in assay [8], in assay [2], in assay [3] and in assay [6] was “inactive” throughout. In addition, the Potency in assay [9] was 49 µM (active).

As for `Oc1ccc(N=Nc2ccccc2)cc1`, the Potency entry in [1], in assay [7], in [6] and in assay [10] was “inactive” each time. In [5], the Potency is 19.8 µM (active).

On to `CC(C)(C)C1CCC(CC2=C(O)c3ccccc3C(=O)C2=O)CC1` (centres undefined), for which the Potency entry in assay [8], in assay [9], in [7], in [5] and in assay [6] was “inactive” each time.

As to `ON=C1CCCC1`, the Potency in assay [8] is 104 µM (active); in assay [3], 39.9 µM (active); in assay [5], 25.4 µM (active). The Potency entry in assay [9], in assay [6] and in assay [10] was “inactive” each time. Further, in assay [4], the activity change, positive = activation is -71.1%.

`COCCCC/C(=N\OCCN)c1ccc(C(F)(F)F)cc1`: the Potency entry in [8], in assay [9], in [3], in assay [7], in assay [6] and in assay [10] was “inactive” throughout.

Turning to `CCOC(=O)/C=C(C)/C=C/C=C(C)/C=C/c1c(C)cc(OC)c(C)c1C`, the Potency result in assay [1], in [6] and in assay [10] was “inactive” throughout.

As for `O=CC=C(c1ccccc1)c1ccccc1`, the Potency entry in assay [1], in assay [6] and in assay [10] was “inactive” each time. Further, in [5], the Potency is 17.5 µM (active).

For the compound `C=CC(=O)OCC(CO)(COCC(COC(=O)C=C)(COC(=O)C=C)COC(=O)C=C)COC(=O)C=C`, the Potency in assay [1] is 2.16 µM (active); in assay [7], 4.31 µM (active); in assay [10], 4.31 µM (active). Further, the Potency result in [6] is “inactive”.

For the compound `CCCCCCCCCOC(=O)c1ccc(O)cc1`, the Potency in assay [1] was 54.2 µM (active); in assay [5] it was 38.3 µM (active). Besides, the activity change, positive = activation in assay [4] was -33.4%. Besides, the Potency result in [6] is “inactive”.

Consider `CCN(CCC#N)c1ccc(N=Nc2c(Cl)cc([N+](=O)[O-])cc2Cl)cc1`, for which the Potency entry in [8], in assay [9], in assay [5] and in assay [6] was “inactive” in each case. Also, in assay [4], the activity change, positive = activation is -27%.

As to `Nc1cc(C(F)(F)F)ccc1S`, the Potency entry in assay [1], in assay [7], in assay [5], in [6] and in assay [10] was “inactive” each time. Besides, in assay [4], the activity change, positive = activation is -31.1% [at 42.5 µM].

Turning to `Cc1ccc(-n2nc(C(C)(C)C)cc2NC(=O)Nc2ccc(OCCN3CCOCC3)c3ccccc23)cc1`, the Potency in assay [8] was 49.2 µM (active). Also, the Potency entry in [9], in assay [2], in assay [7], in [6] and in [10] was “inactive” each time. In [4], the activity change, positive = activation is -18.8% [at 42.5 µM].

With `COc1ccc(C(=O)/C(Br)=C\C(=O)O)cc1`, the Potency in assay [8] was 31.8 µM (active); in [5], 38.9 µM (active). Moreover, the Potency result in assay [9], in [3] and in assay [6] was “inactive” in each case.

`CN(C)C(=O)C1(N2CCCCC2)CCN(CC[C@@]2(c3ccc(Cl)c(Cl)c3)CN(C(=O)c3ccccc3)CCO2)CC1`: the Potency is 47.2 µM (active) in assay [8]; 52.9 µM (active) in assay [2]; 28.6 µM (active) in assay [3]; 20.4 µM (active) in assay [7]; 10.2 µM (active) in assay [5]; 18.2 µM (active) in assay [10]. Further, the activity change, positive = activation in [4] is -73.9%. The Potency entry in [6] was “inactive”.

For the compound `N#CC1(c2ccc(F)cc2)CCC(=O)CC1`, the Potency result in assay [8], in [9], in assay [2], in assay [3], in [7] and in assay [5] was “inactive” each time. Further, the Potency entry in [6] and in assay [10] was “inactive” throughout.

Consider `COc1cccc(N)c1`, for which the Potency entry in assay [8], in assay [9], in [2], in assay [3], in [5] and in [6] was “inactive” each time. Also, in assay [10], the Potency entry is “inactive”. Further, the activity change, positive = activation in assay [4] was -25.2%.

On to `CC(=O)OCC(C)OC(C)=O` (centres undefined), for which the Potency entry in assay [8], in [9], in assay [5], in assay [6] and in assay [10] was “inactive” throughout.

Regarding `CCc1oc2ccccc2c1C(=O)c1cc(Br)c(O)c(Br)c1`, the Potency result in assay [1], in assay [7], in assay [6] and in assay [10] was “inactive” throughout.

As for `CCC(CN)=C(c1ccccc1)c1ccccc1`, the Potency result in [8], in assay [9], in assay [2], in assay [7], in [5] and in assay [6] was “inactive” in each case. Further, the Potency result in assay [10] was “inactive”.

With `C/C=C1/C(=O)C[C@H]2[C@@H]3CCC4=CC(=O)CC[C@]4(C)[C@H]3CC[C@]12C`, the Potency entry in [8], in assay [9], in assay [2], in assay [6] and in assay [10] was “inactive” throughout. Moreover, the Potency in assay [5] is 48.8 µM (active).

As for `COc1ccc(-c2ccc3cc(C(=O)O)ccc3c2)cc1C12CC3CC(CC(C3)C1)C2`, the Potency in [1] was 13.4 µM (active); in assay [5], 5.35 µM (active). In addition, the Potency entry in [6] is “inactive”.
